Consider 40 molecules from PubChem BioAssay (Tox21).

Inconclusive results are not listed. Active and inactive are the calls of the source. Calls follow the shape of the dose curve; as a rule, active = well fitted cell-killing curve with a large enough effect in the repeat runs; inconclusive = weak or mixed curves, or effect the other way; inactive = flat fitted curve, though single readings scatter.

A short description of this assay: qHTS RealTime-Glo MT Cell Viability Assay in HEK293 cells - 0 hour (AID 1224880). Also: top concentration of the series differs between compounds; nearly all actives have a fitted effect of over 45% in size. The following applies: RealTime-Glo luminescence; series mostly up to 76.8 µM. The text has this:
U.S. Tox21 Program National Center for Advancing Translational Sciences [NCATS] NIH Chemical Genomics Center [NCGC] U.S. Environmental Protection Agency [EPA] National Institutes of Environmental Health Sciences [NIEHS] National Toxicology Program [NTP] U.S. Food and Drug Administration [FDA] Tox21 Assay Overview: Measure of cell viability is critical in the cell-base assay. Analysis of cell viability is necessary for the characterization of cell responses to cytotoxic drugs and environmental stress. A RealTime-Glo MT Cell Viability Assay to monitor cell viability in real time of continues cell culture during 40 hours of compound treatment was used to screen Tox21 10K library compounds in Hek293 cells. The RealTime-Glo MT Cell Viability Assay is a nonlytic, homogeneous, bioluminescent method to measure cell viability in real time using a simple, plate-based method. The assay involves adding NanoLuc luciferase and a cell-permeant prosubstrate to cells in culture. Viable cells reduce the proprietary prosubstrate to generate a substrate for NanoLuc luciferase. This substrate diffuses from cells into the surrounding culture medium, where it is rapidly used by the NanoLuc Enzyme to produce a luminescent signal. The signal correlates with the number of viable cells, making the assay well suited for cytotoxicity studies.
Tox21 Assay Protocol Summary: The mixture of Hek293 cell suspension and reagents were dispensed at 600cells/6 ul/well in 1536-well tissue culture treated black solid bottom plates using a Multidrop dispenser. After the assay plates were incubated at a 37 C/5% CO2 incubator for 5 hours, 23 nL of compounds dissolved in DMSO, positive and negative controls was transferred to the assay plate by a pintool work station. The plates were incubated at 37 C for 40 hours. The luminescence intensity were measured at 0h, 8h, 16h, 24h, 32h and 40h time points using ViewLux plate reader during compound treatment.
With `CSc1nnc(C(C)(C)C)c(=O)n1N`, the call was inactive.

Take `ClC(Cl)c1ccccc1`: the molecule was called inactive.

Consider `CNC(=O)O/N=C/C(C)(C)S(C)(=O)=O`, for which the outcome was inactive.

As to `Nc1ccc(N)cc1`, the result was inactive.

As to `CNCC(O)c1ccc(O)cc1` (stereo not given), the call was inactive.

`OCCCCO`: the call was inactive.

For the molecule `CCOP(=S)(OCC)Oc1cc(C)nc(C(C)C)n1`, the outcome was inactive.

For `NNc1ccccc1`, the molecule was called inactive.

In the case of `C=CC(=O)OCC(CC)CCCC` (stereo not given), the outcome was inactive.

`CN(C)C(=O)C(c1ccccc1)c1ccccc1`: the call was inactive.

As to `O=C(O)C(Br)Br`, the result was inactive.

Regarding `Cc1ccc(N)cc1`, the outcome was inactive.

On to `CN1C(=O)CCS(=O)(=O)C1c1ccc(Cl)cc1` (stereo not given), for which the molecule was called inactive.

In the case of `C=CC(=O)OCCCCCC(C)C`, the call was inactive.

As to `CC(C)CCCCCCOC(=O)c1ccccc1C(=O)OCCCCCCC(C)C`, the molecule was called inactive.

With `FC(F)(F)c1ccc(Cl)cc1`, the molecule was called inactive.

Consider `Cl[C@H]1OCCO[C@@H]1Cl`, for which the molecule was classed as inactive.

For `CCSC(=O)N1CCCCCC1`, the molecule was called inactive.

With `OCc1ccco1`, the result was inactive.

Consider `Cl/C=C/Cl`, for which the call was inactive.

For the molecule `CC(C)c1cccc(C(C)C)c1O`, the molecule was classed as inactive.

Take `Nc1ccc([As](=O)(O)O)cc1`: the result was inactive.

On to `CC(=O)/C=C/c1ccccc1`, for which the result was inactive.

As for `CN(C)CCC#N`, the molecule was classed as inactive.

Consider `Nc1ncc([N+](=O)[O-])s1`, for which the outcome was inactive.

For the molecule `COC(=O)Nc1cccc(OC(=O)Nc2cccc(C)c2)c1`, the result was inactive.

As to `Cc1ccc(O)c(C)c1`, the outcome was inactive.

For `C[C@H]1C(=O)O[C@@H]2CCN3CC=C(COC(=O)[C@](C)(O)[C@]1(C)O)[C@H]23`, the outcome was inactive.

Turning to `OCC(O)CCl` (stereo not given), the outcome was inactive.

As to `N#CN=C(N)N`, the outcome was inactive.

As to `CC(C)(C)C(=O)CCl`, the molecule was called inactive.

As for `Cc1ccc(N=C=O)cc1N=C=O`, the result was inactive.

Regarding `CCCCCCCCCCCCCCCCCC(=O)O`, the result was inactive.

In the case of `O=[N+]([O-])c1cc([As](=O)(O)O)ccc1O`, the molecule was called inactive.

Turning to `O=S(=O)(O)OOS(=O)(=O)O`, the outcome was inactive.

With `Cc1ccccc1N`, the molecule was called inactive.

On to `CNC(=O)Oc1cccc2ccccc12`, for which the call was inactive.

For `O=C(O)Cc1ccccc1`, the call was inactive.

As to `CCCOC(=O)c1ccccc1C(=O)OCCC`, the molecule was classed as inactive.

As for `COc1cc(-c2ccc(N)c(OC)c2)ccc1N`, the molecule was called inactive.
